Bioassay records deposited in PubChem by National Center for Advancing Translational Sciences (NCATS).
Nrf2 activator = qHTS of Nrf2 Activators; Potency, µM (highest dose often 46.1 µM), inactives show at the highest dose activation, usual class: activators; 410,000 compounds, 0.31% hits; AREc32 ARE-luciferase reporter (MCF7-derived line), luminescence, 24 h; AID 624171, 2012; further: potency means the concentration at half of the fitted maximal effect; % of control where 0% means no effect; nearly all actives have a fitted effect of over 65% in size
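Reporter line AREc32 (ARE-Fluc), seeded overnight in OPTI-MEM with 5% FBS; compound pin-transferred, 24 hr at 37 deg C, 5% CO2; luminescent read-out.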
Nrf2 inh = Nrf2 qHTS screen for inhibitors. A549 ARE-Fluc reporter, luciferase luminescence, 18-24 h. Potency, µM (top dose mostly 46 µM), inactives show at the highest dose activity change, negative = inhibition, most hits filed as inhibitors. 360,000 compounds, 2.1% hits; further: potency means the concentration at half of the fitted maximal effect; on the % scale 0 is the no-effect control and ±100 the full control effect; nearly all actives have a fitted effect of over 60% in size
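A549 ARE_Fluc cells, 5000/well, 5% FBS OPTI-MEM; compounds in dose-response, 18-24 h at 37 °C/5% CO2; CellTiter-Fluor viability read (Ex 405/Em 525), then BugLite luciferase luminescence = Nrf2 activity.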
GRP78 ERSR act = qHTS for Inducers of the Endoplasmic Reticulum Stress Response (ERSR) in Human Glioma: qHTS. U87-MG GRP78 promoter luciferase reporter, 16 h. Potency, µM, without a hit: at the top dose activation, actives largely listed as activators. 420,000 compounds, 0.02% hits. AID 602332, 2012; further: potency means the concentration at half of the fitted maximal effect; series mostly up to about 76 µM; % of control where 0% means no effect; nearly all actives have a fitted effect of over 35% in size
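ERSR induction read as luciferase luminescence (Bright-Glo, 10 min at room temperature) in stably transfected human U87-MG glioma cells exposed to compounds for 16 h, using GRP78 as sensor.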
TSG101-PTAP inh = qHTS Assay for Iinhibitors of HIV-1 Budding by Blocking the Interaction of PTAP/TSG101; Tumor susceptibility gene 101 protein (Homo sapiens), Q99816; Fluorescence polarization, FITC-PTAP peptide / Tsg101 binding; Potency, µM (top dose mostly 115 µM), for inactives: top-dose activity change, negative = inhibition, hits mostly inhibitors; 340,000 tested, under 10 active; active means well fitted inhibition curve with a large enough effect in the main read-out, with a control signal flat, not every such curve was filed as active; inconclusive means small, poorly fitted or top-dose-only effect, or effect the other way, or a change in a side signal; inactive means no such curve, though single readings can be large or run the other way; further: potency means the concentration at half of the fitted maximal effect; % of control where 0% means no effect
Target sequence (Q99816 whole entry, looked up): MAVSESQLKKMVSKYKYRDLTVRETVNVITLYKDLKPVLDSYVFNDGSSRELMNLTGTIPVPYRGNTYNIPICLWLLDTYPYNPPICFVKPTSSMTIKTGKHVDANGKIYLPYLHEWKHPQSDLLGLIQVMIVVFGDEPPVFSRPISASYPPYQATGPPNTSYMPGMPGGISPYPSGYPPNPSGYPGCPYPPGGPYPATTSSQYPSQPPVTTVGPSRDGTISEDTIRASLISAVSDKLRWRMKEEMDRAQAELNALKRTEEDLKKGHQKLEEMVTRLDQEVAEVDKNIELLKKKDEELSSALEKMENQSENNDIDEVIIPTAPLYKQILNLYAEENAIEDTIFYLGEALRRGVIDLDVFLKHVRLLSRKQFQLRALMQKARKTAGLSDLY
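Steps: Tsg101 binding domain dispensed (10 uM final), compounds pinned in DMSO, FITC-labeled PTAP-motif peptide added (50 nM final); after 20 min binding at room temperature, polarization measured.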
A549 viability = Nrf2 qHTS screen for inhibitors: counterscreen for cytotoxicity | A549 ARE-Fluc cells, CellTiter-Fluor viability, 18-24 h | Potency, µM (series often up to 46 µM), without a hit: top-dose activity change, negative = cytotoxicity, most hits filed as inhibitors | 390,000 compounds, 0.16% hits; further: potency means the concentration at half of the fitted maximal effect; on the % scale 0 is the no-effect control and ±100 the full control effect
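A549 ARE-Fluc cells in 5% FBS OPTI-MEM, 5000 cells/well, rested 2 h then exposed to compounds in concentration-response for 18-24 h at 37 °C. Viability by CellTiter-Fluor fluorescence (Ex 405/Em 525) after 30 min; luciferase luminescence (BugLite, 15 min, RT) read afterwards.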
miR-21 reporter = qHTS Assay for Modulators of miRNAs and/orActivators of miR-21. AID 2288, 2010. 340,000 tested, under 10 active. HeLa miR-21 FLuc reporter, luciferase, 48 h. Potency, µM (top dose mostly 38.3 µM), without a hit: top-dose activity change, positive = activation, hits mostly activators;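 further: % of control where 0% means no effect; miR-21 action dims this reporter so a rising signal means less miR-21 action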
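HeLa miR-21-FLuc reporter line, endogenous miR-21; 2000 cells/well in DMEM/10% FBS; compound titration up to ~40uM final, 48 h, 37 degree Celsius; luciferase detection reagent, 15 min lysis, CCD luminescence.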
The depositor's hits bear a star; ? = inconclusive; nt = no result given; [ ] = dose if it differs, or a comment. Hits are enriched below; roughly 2.1% of the tested compounds scored in any of these assays. Unless noted, the call rests on the fitted dose curve; in most records, active means well fitted curve in the direction sought with a large enough effect; inconclusive means small, poorly fitted or top-dose-only effect, or another doubt; inactive means no such curve, though single readings can be large; an effect the other way counts as inactive or inconclusive.

SMILES	Nrf2 activator	Nrf2 inh	GRP78 ERSR act	TSG101-PTAP inh	A549 viability	miR-21 reporter
Cc1cc(C)cc(NC(=O)CCn2c(=O)c3cccn3c3ccccc32)c1	3%	16µM*	-6%	-3%	-14%	13%
Cc1ccccc1C(=O)Nc1ccc2nc(Nc3cccc(C(F)(F)F)c3)cc(C)c2c1	0%	18µM*	-3%	nt	?	?
Cc1cccc2[nH]c3c(N4CC=C(c5ccc(F)cc5)CC4)ncnc3c12	6%	21µM*	-7%	-2%	-10%	23%
N#Cc1cccc(NCC(=O)Nc2cccc(S(=O)(=O)N3CCCCC3)c2)c1	0%	?	-4%	-4%	-2%	nt
CCOC(=O)N1CCC(NC(=O)c2ccc(CO)c(C(=O)NC3CCN(C(=O)OCC)CC3)c2)CC1	0%	4%	-2%	0%	0%	-3%
O=C(C1=C[C@H](c2csc3ccccc23)C[C@H](OCc2ccc(CO)cc2)O1)N1CCCCCCC1	1%	23µM*	-5%	1%	-19%	nt
COC(=O)c1cc(S(=O)(=O)N2CCOCC2)c(Cl)cc1N1CCOCC1	0%	-18%	-4%	-5%	-4%	-11%
CC1CC1c1ccc(/C=C(\C#N)C(=O)Nc2ccc(Cl)cc2)o1 (stereo not given)	6.3µM*	?	3%	-2%	-11%	-44%
CCC(=O)Oc1ccc2c(c1)O/C(=C\c1ccco1)C2=O	7.9µM*	-1%	5%	?	-17%	-32%
c1cncc(OC2CCN(Cc3ccc4c(c3)CN(Cc3nc5ccccc5s3)CCO4)CC2)c1	nt	nt	-3%	nt	nt	nt
O=C(NN1C(=O)/C(=C/c2ccc(O)c([N+](=O)[O-])c2)SC1=S)c1ccccc1Cl	0%	?	-3%	3%	3.7µM*	1%
CNC(=S)N1CCN(c2nc(-c3ccc(F)cc3)cs2)CC1	1%	?	0%	-11%	0%	2%
CSc1ccc(CN(C)C(=O)CNC(=O)c2sc3ccccc3c2Cl)cc1	0%	10µM*	1%	1%	?	-1%
N/C(=N\OC(=O)c1cccc(Br)c1)c1ccccn1	?	?	-15%	-2%	1%	-18%
N#CC1=C(N)CCC1	nt	nt	-3%	nt	nt	nt
C=CCN(c1ccccc1)S(=O)(=O)c1cccc(C(=O)N2CCCC2)c1	0%	8%	-3%	-3%	-2%	nt
COC(=O)c1cc(CNC(=O)c2ccc(N(C)C)cc2)cc(NC(=O)c2ccccc2Cl)c1	nt	nt	-4%	nt	nt	nt
CCc1ccc(OCC2c3cc(OC)c(OC)cc3CCN2C(=S)NC)cc1 (stereo not given)	9%	18µM*	-2%	0%	-28%	8%
CC(=NNc1nc2ccccc2o1)c1cc2ccccc2cn1	-2%	?	?	-7%	10µM*	nt
COc1ccc(NC(=O)c2ccc(COc3ccccc3OC)o2)cc1OC	7%	-15%	-2%	-13%	0%	7%
CC(C)c1c(C(=O)NCc2cccnc2)cnn1-c1nccc(-c2cccs2)n1	nt	nt	-1%	nt	nt	nt
COc1ccccc1/C=C/C(=O)c1c2c(c(C)[nH]c1=O)CCCC2	18%	16µM*	-7%	nt	?	10%
c1ccc(-c2ccc(OCCN3CCCC3)cc2)cc1	nt	nt	7%	nt	nt	nt
COc1ccc(OC)c(-c2cc(Cl)c3c(c2)CC(CNC(=O)[C@@H]2CCCN2C(C)=O)O3)c1 (stereo not given in full)	nt	nt	-3%	nt	nt	nt
Cc1cccc(Cc2c(C)nc3c(C(=O)N4CCN(Cc5ccc6c(c5)OCO6)CC4)cnn3c2C)c1	3%	18µM*	-2%	-11%	-1%[1.84 µM]	12%
SMILES	Nrf2 activator	Nrf2 inh	GRP78 ERSR act	TSG101-PTAP inh	A549 viability	miR-21 reporter
CC(C)(C)c1ccc(C(=O)C[n+]2cc(Br)cc(Br)c2)cc1	nt	nt	-5%	nt	nt	nt
COc1ccc(NC(=O)C2CC(=O)N(Cc3ccc(C)cc3)C2)cc1S(=O)(=O)N1CCCCC1 (stereo not given)	2%	?	-2%	-1%	0%	2%
CCCCCc1ccc(OCCC[n+]2ccccc2)c(CCCCC)c1	-3%	13µM*	-14%	-3%	?	?
COc1ccc(/C=C/C(=O)Nc2ccc(C(C)=O)cc2)cc1S(=O)(=O)N1CCOCC1	-2%	nt	-5%	nt	nt	nt
CCCCN(CC)c1nc(C)nc2c1c(C)c(C)n2-c1c(C)cc(C)cc1C	nt	nt	-7%	nt	nt	nt
COc1ccccc1CNC(=O)c1cnn(-c2ccc(F)cc2F)c1C1CCN(C(=O)OC(C)(C)C)CC1	4%	?	-2%	nt	-15%	7%
Cc1cc(OCC(=O)N2CCc3ccccc3C2)c2c(-c3ccccc3)cc(=O)oc2c1	2%	16µM*	2%	-5%	-19%	0%
CO[C@H]1C[C@@H]2CC[C@@H](C)[C@@](O)(O2)C(=O)C(=O)N2CCCC[C@H]2C(=O)O[C@H]([C@H](C)C[C@@H]2CC[C@@H](OCCO)[C@H](OC)C2)CC(=O)[C@H](C)/C=C(\C)[C@@H](O)[C@@H](OC)C(=O)[C@H](C)C[C@H](C)/C=C/C=C/C=C/1C	nt	nt	-4%	nt	nt	nt
Oc1ccc(CNCc2ccccc2F)c2cccnc12	nt	1.3µM*	nt	nt	-11%	nt
CCSc1nn(CC(=O)Nc2cccc(Cl)c2)c(N)c1S(=O)(=O)c1ccc(OC)cc1	-2%	18µM*	-3%	nt	?	30%
Cc1ccc(C)c(N2CCN(C(=O)c3ccc(CS(=O)Cc4ccc(Cl)cc4)o3)CC2)c1 (stereo not given)	0%	21µM*	-7%	-4%	?	13%
C[C@@H]1CN(Cc2ccc3c(c2)CN(C(=O)CCc2nc4ccc(F)cc4[nH]2)CCO3)C[C@H](C)O1	nt	nt	0%	nt	nt	nt
Cc1nnc(NC(=O)c2ccc(S(=O)(=O)N(C)Cc3ccccc3)cc2)o1	-2%	18µM*	-6%	-5%	-23%	14%
O=C(Nc1ccccc1C(=O)Nc1nnc(C(F)(F)F)s1)c1ccccc1	0%	?	-5%	-3%	13µM*	0%
COc1cccc(C2C(C(=O)Nc3ccccc3)=C(C)Nc3nc(-c4ccccc4)nn32)c1OC (stereo not given)	-1%	18µM*	-2%	nt	-25%	?
Cc1ccc(-c2nc(CN(C)Cc3cccc4cnccc34)c(C)o2)s1	4%	23µM*	-1%	-1%	-2%	-2%
CCOc1ccccc1-c1c2cc(O)c(=O)cc-2oc2cc(O)c(O)cc12	-1%	?	-7%	?	18µM*	7%
